Assay results from PubChem BioAssay (NCATS).
Where “and” joins values, the source holds several entries; their conditions need not be identical. Equal entries are not always repeated. Records with an inconclusive call do not appear. The source holds several records for some structures; these can differ, active in one and inactive in another. Calls of active or inactive are those of the source. Calls follow the shape of the dose curve; as a rule, active = well fitted curve in the direction sought with a large enough effect; inconclusive = small, poorly fitted or top-dose-only effect, or another doubt; inactive = no such curve, though single readings can be large; an effect the other way counts as inactive or inconclusive.

Key:
[1] = test system: TAB109; experiment: qHTS profiling for inhibitors of Plasmodium falciparum proliferation (AID 504749); also: nearly all actives have a fitted effect of over 60% in size; also: potency is read from the fitted curve at half-maximal effect; settings: P. falciparum in erythrocytes, SYBR Green DNA, 72 h; series mostly up to 28.7 µM
In short: (§1)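 Three-day growth assay of blood-stage parasites in erythrocytes (0.3% parasitemia, 2.5% hematocrit) at 37 C, 5% CO2, quantified by SYBR Green DNA staining after overnight detergent lysis.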

[2] = test system: TAB113; experiment: as above; settings: P. falciparum in erythrocytes, SYBR Green DNA, 72 h; series mostly up to 28.7 µM
In short: as §1

[3] = test system: TAB165; experiment: as above; settings: P. falciparum in erythrocytes, SYBR Green DNA, 72 h; series mostly up to 28.7 µM
In short: as §1

[4] = test system: CRL-7250; experiment: Cytotoxic Profiling of Annotated Libraries Using Quantitative High-Throughput Screening (AID 1296008); settings: Five cell lines viability, CellTiter-Glo ATP luminescence, 48-72 h; max response: hits give low values; also: nearly all actives have a fitted effect of over 60% in size; also: potency is read from the fitted curve at half-maximal effect; as to max response: % is scaled to controls: 0 for no effect and ±100 for the full control effect
In short: (§2)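 Cytotoxicity was measured as CellTiter-Glo ATP luminescence, read after 10 min at room temperature. Compound treatment of the cells lasted 48 or 72 hr at 37 degrees Celsius in a qHTS format.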

[5] = test system: HEK293; experiment: as above; settings: Five cell lines viability, CellTiter-Glo ATP luminescence, 48-72 h; max response: hits give low values
In short: as §2

[6] = test system: HaCat; experiment: as above; settings: Five cell lines viability, CellTiter-Glo ATP luminescence, 48-72 h; max response: hits give low values
In short: as §2

[7] = test system: KB-3-1; experiment: as above; settings: Five cell lines viability, CellTiter-Glo ATP luminescence, 48-72 h; max response: hits give low values
In short: as §2

[8] = test system: NIH3T3; experiment: as above; settings: Five cell lines viability, CellTiter-Glo ATP luminescence, 48-72 h; max response: hits give low values
In short: as §2

[9] = test system: HACAT; experiment: qHTS assay to identify novel small-molecules to repurpose for Merkel cell carcinoma treatment (AID 1296009); settings: MCC and control cell lines, CellTiter-Glo viability, 72 h; at 44.8 µM (top of the series) unless noted; also: nearly all actives have a fitted effect of over 60% in size; also: potency is read from the fitted curve at half-maximal effect
In short: (§3)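 After compound transfer in DMSO, plates were kept 72 hr at 37 degree celsius. Luminescent ATP signal from CellTiter-Glo served as viability measure, normalized against DMSO and no-cell controls.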

[10] = test system: HEK293T; experiment: as above; settings: MCC and control cell lines, CellTiter-Glo viability, 72 h; at 44.8 µM (top of the series)
In short: as §3

[11] = test system: MCC-13; experiment: as above; settings: MCC and control cell lines, CellTiter-Glo viability, 72 h; series mostly up to 46 µM
In short: as §3

[12] = test system: MCC-26; experiment: as above; settings: MCC and control cell lines, CellTiter-Glo viability, 72 h; series mostly up to 46 µM
In short: as §3

[13] = test system: MKL-1; experiment: as above; settings: MCC and control cell lines, CellTiter-Glo viability, 72 h; series mostly up to 46 µM
In short: as §3

[14] = test system: MKL-2; experiment: as above; settings: MCC and control cell lines, CellTiter-Glo viability, 72 h; series mostly up to 46 µM
In short: as §3

[15] = test system: UISO; experiment: as above; settings: MCC and control cell lines, CellTiter-Glo viability, 72 h; series mostly up to 46 µM
In short: as §3

[16] = test system: WaGa; experiment: as above; settings: MCC and control cell lines, CellTiter-Glo viability, 72 h; series mostly up to 46 µM
In short: as §3

[17] = test system: C33A; experiment: Primary qHTS to identify gynecologic anti-cancer compounds using libraries of approved drugs and bioactive compounds (AID 1345084); settings: Gynecologic cancer cell panel viability, ATPlite luminescence, 48 h; series mostly up to 57.5 µM; also: % is scaled to controls: 0 for no effect and ±100 for the full control effect; nearly all actives have a fitted effect of over 55% in size
In short: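 ATP-based viability (ATPlite), 1,000 cells/well, 16 h pre-incubation, 48 h compound at 37 C, 5% CO2, 15 min RT before read.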

[18] = test system: W2; experiment: qHTS profiling for inhibitors of Plasmodium falciparum proliferation (AID 504749); also: nearly all actives have a fitted effect of over 60% in size; also: potency is read from the fitted curve at half-maximal effect; settings: P. falciparum in erythrocytes, SYBR Green DNA, 72 h; series mostly up to 28.7 µM
In short: as §1

[19] = test system: CRL-7250; experiment: qHTS assay to identify novel small-molecules to repurpose for Merkel cell carcinoma treatment (AID 1296009); settings: MCC and control cell lines, CellTiter-Glo viability, 72 h; series mostly up to 44.8 µM; also: nearly all actives have a fitted effect of over 60% in size; also: potency is read from the fitted curve at half-maximal effect
In short: as §3

[20] = test system: NIH3T3; experiment: as above; settings: MCC and control cell lines, CellTiter-Glo viability, 72 h; at 44.8 µM (top of the series) unless noted
In short: as §3

CC1NCCOC1c1ccccc1 (centres undefined)
inactive: Potency [1] | Potency [2] | Potency [3] | max response [4] 1.98% | outcome [5] | outcome [6] | max response [7] -11.6% | max response [8] 1.83% | outcome [9] | outcome [10] | Potency [11] | Potency [12] | Potency [13] | Potency [14] | Potency [15] | Potency [16] | Potency [17]

c1ccc2c(c1)Nc1ccccc1S2
active: Potency [18] 3.38 µM
inactive: Potency [2] | outcome [4] | max response [5] -4.55% | max response [6] -0.234% | outcome [6] | max response [7] 3% and -4.89% | max response [8] -3.03% and 0.216% | outcome [19] | outcome [9] | Potency [11] | Potency [12] | Potency [13] | Potency [14] | Potency [15] | Potency [16] | Potency [17]

C#CCN(C)[C@H](C)Cc1ccccc1
inactive: max response [4] -4.73% | outcome [4] | max response [5] -7.43% | outcome [5] | max response [6] -9.07% and 1.92% | max response [7] 4.15% and -12% | max response [8] 3.34% | outcome [8] | outcome [19] | outcome [10] | Potency [11] | Potency [12] | Potency [13] | Potency [14] | outcome [20] | Potency [15] | Potency [16] | Potency [17]

C=C1CC[C@@]2(O)[C@H]3Cc4ccc(O)c5c4[C@@]2(CCN3CC2CC2)[C@H]1O5
active: Potency [18] 6.75 µM
inactive: Potency [1] | Potency [2] | Potency [3] | max response [4] 2.77% | max response [5] -5.09% | outcome [6] | max response [7] 3.52% | outcome [8] | outcome [9] | Potency [11] | Potency [12] | Potency [13] | Potency [14] | outcome [20] | Potency [15] | Potency [16] | Potency [17]

CCC(C(N)=O)N1CCCC1=O (centres undefined)
inactive: Potency [1] | Potency [2] | Potency [3] | max response [4] -0.833% | max response [5] -1.93% | outcome [6] | max response [7] -5.57% | outcome [8] | outcome [9] | Potency [11] | Potency [12] | Potency [13] | Potency [14] | outcome [20] | Potency [15] | Potency [16] | Potency [17]

CNCC(O)c1ccc(O)cc1 (centres undefined)
inactive: max response [4] -6.88% | max response [5] -14.1% and 1.65% | outcome [6] | max response [7] 12.6% | outcome [7] | max response [8] -18% | outcome [8] | outcome [9] | Potency [11] | Potency [13] | Potency [14] | outcome [20] | Potency [15] | Potency [16] | Potency [17]

Oc1ccccc1-c1ccccc1
inactive: Potency [1] | Potency [2] | Potency [3] | outcome [4] | outcome [5] | max response [6] 1.64% | max response [7] 2.06% | outcome [8] | outcome [19] | outcome [10] | Potency [11] | Potency [13] | Potency [14] | outcome [20] | Potency [15] | Potency [16] | Potency [17]

CC(C)(C)CC(C)(C)c1ccc(O)cc1
inactive: Potency [1] | Potency [2] | Potency [3] | max response [4] -2.09% | max response [6] -11.5% | max response [7] 33.4% and 13.2% | outcome [8] | Potency [11] | Potency [12] | outcome [20] | Potency [15] | Potency [17]
active: Potency [4] 38.6 µM | Potency [5] 19.3 µM | Potency [14] 24.3 µM | Potency [16] 34.4 µM

O=P1(NCCCl)OCCCN1CCCl (centres undefined)
inactive: Potency [1] | Potency [2] | Potency [3] | max response [4] -12.2% | max response [5] 3.55% | outcome [6] | max response [7] 0.482% and 4.18% | max response [8] -11.2% and -20.7% | outcome [9] | Potency [11] | Potency [12] | Potency [13] | Potency [14] | Potency [15] | Potency [16] | Potency [17]

N[C@@H]1C[C@H]1c1ccccc1
inactive: max response [4] -2.94% | max response [5] -4.85% | outcome [6] | max response [7] -0.335% | max response [8] 3.17% | outcome [9] | Potency [11] | Potency [13] | Potency [14] | Potency [15] | Potency [16] | Potency [17]

NCCc1cc(O)c(O)cc1O
inactive: Potency [2] | Potency [3] | Potency [18] | max response [4] 3.51% | outcome [5] | outcome [6] | max response [7] 9.04% | outcome [8] | outcome [9] | outcome [10] | Potency [11] | Potency [13] | Potency [14] | outcome [20] | Potency [15] | Potency [16] | Potency [17]

CC(=O)[C@H]1CC[C@H]2[C@@H]3CC[C@H]4C[C@](C)(O)CC[C@]4(C)[C@H]3CC[C@]12C
inactive: Potency [1] | Potency [2] | Potency [3] | outcome [4] | outcome [5] | outcome [6] | max response [7] -8.61% | outcome [8] | outcome [19] | outcome [9] | outcome [10] | Potency [11] | Potency [12] | Potency [13] | Potency [14] | outcome [20] | Potency [15] | Potency [16] | Potency [17]
